What all share (assay): DAPPL (digital affinity profiling via proximity ligation, sequencing); 10 mM Tris-HCl pH 7.5, 50 mM NaCl, 1 mM DTT, 4% glycerol, room temperature, 30 min; GST-TFs on glutathione beads, 16-mer random dsDNA library, 0.1% formaldehyde crosslink after washing; high values mean tight binding
Common to all, as to conditions: protein: recombinant; tags: N-terminal GST; dsDNA, one strand shown

The target in one test is T1, FLI1 (Homo sapiens, UniProt Q01543 1-452).
T1 sequence: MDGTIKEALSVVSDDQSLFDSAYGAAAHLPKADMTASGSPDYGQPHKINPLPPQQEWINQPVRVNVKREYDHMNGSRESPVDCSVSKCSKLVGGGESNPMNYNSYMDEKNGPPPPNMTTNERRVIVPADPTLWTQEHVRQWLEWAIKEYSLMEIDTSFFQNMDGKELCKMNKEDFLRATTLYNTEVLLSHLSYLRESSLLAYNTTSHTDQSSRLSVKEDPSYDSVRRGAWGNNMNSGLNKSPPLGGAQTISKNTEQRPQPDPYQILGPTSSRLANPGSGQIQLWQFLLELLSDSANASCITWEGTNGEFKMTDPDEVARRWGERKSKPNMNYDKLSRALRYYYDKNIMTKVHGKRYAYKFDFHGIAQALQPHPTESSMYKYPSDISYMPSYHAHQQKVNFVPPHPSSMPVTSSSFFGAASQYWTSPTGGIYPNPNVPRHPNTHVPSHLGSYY
The procedure, abridged: (§1)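 A tag-only sample was pooled with DNA-barcoded human transcription factors that had been expressed in yeast as GST fusions and captured on glutathione beads. The pools were incubated for 30 min at room temperature with 200 nmole of a random double-stranded 16-mer DNA library in Tris/NaCl/DTT/glycerol buffer, then washed, crosslinked with 0.1% formaldehyde, proximity-ligated (BsaI/T4 ligase, 1 h, 37 °C), PCR-amplified and sequenced on an Illumina NextSeq500. Binding signal is each hexamer's read frequency for a factor divided by its frequency for the tag-only sample.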

A further test concerns the target T2, ELK1 (Homo sapiens, UniProt P19419 1-428).
T2 sequence: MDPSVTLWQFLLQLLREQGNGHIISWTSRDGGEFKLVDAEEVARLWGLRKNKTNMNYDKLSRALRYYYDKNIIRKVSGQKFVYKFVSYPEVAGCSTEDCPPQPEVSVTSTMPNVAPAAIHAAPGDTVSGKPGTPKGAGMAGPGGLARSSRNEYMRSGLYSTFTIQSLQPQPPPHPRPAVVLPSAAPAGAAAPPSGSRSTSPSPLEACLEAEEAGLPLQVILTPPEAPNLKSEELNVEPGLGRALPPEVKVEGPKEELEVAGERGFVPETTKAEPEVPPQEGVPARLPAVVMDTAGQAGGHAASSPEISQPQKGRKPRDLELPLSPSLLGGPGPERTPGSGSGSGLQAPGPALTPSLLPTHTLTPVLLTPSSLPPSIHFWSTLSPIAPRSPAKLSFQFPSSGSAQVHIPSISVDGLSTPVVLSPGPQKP
The procedure, abridged:
as §1

Another test addresses T3, GABPA (Homo sapiens, UniProt Q06546 1-454).
T3 sequence: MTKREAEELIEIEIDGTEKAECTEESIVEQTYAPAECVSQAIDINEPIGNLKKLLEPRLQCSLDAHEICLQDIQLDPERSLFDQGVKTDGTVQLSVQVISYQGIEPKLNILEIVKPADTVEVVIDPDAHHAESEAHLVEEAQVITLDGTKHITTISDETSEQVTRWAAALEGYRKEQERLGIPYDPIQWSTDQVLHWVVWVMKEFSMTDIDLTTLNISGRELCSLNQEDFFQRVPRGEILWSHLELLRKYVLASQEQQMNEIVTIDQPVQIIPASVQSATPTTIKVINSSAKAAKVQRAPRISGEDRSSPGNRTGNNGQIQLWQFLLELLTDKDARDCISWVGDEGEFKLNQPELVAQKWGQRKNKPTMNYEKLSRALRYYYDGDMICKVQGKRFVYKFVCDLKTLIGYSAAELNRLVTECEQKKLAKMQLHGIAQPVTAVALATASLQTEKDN
A digest of the protocol: as §1

The target in a further test is T4, ERG (Homo sapiens, UniProt P11308 1-479).
T4 sequence: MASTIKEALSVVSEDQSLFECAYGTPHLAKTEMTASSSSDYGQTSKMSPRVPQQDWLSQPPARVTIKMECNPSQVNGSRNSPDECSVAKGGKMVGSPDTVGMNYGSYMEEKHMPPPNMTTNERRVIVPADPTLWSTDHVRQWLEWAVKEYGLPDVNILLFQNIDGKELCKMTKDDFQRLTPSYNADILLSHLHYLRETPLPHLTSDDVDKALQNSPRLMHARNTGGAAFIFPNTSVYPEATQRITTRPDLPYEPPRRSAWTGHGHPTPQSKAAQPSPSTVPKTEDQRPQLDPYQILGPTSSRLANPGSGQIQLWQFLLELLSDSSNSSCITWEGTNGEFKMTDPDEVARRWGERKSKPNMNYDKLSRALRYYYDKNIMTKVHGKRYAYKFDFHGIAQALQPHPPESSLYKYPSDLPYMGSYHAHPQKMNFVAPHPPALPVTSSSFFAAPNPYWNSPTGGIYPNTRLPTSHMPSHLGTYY
The procedure, abridged: as §1

The target of the next test is ELF1 (Homo sapiens, UniProt P32519 1-619). A digest of the protocol: as §1
For the next test, the target named is T5, EHF (Homo sapiens, UniProt Q9NZC4 1-300).
T5 sequence: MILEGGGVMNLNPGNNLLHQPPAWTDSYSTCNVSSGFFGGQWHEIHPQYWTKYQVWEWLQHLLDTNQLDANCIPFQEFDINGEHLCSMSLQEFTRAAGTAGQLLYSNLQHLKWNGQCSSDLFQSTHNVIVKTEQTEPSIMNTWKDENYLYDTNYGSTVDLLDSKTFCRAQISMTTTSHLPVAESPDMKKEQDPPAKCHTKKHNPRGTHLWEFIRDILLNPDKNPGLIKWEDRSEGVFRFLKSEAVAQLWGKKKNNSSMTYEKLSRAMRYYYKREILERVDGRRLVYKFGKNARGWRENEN
The procedure, abridged: as §1

A further test concerns the target SPI1 (Homo sapiens, UniProt P17947 1-270). A digest of the protocol: as §1
For the next test, the target named is T6, FEV (Homo sapiens, UniProt Q99581 1-238).
T6 sequence: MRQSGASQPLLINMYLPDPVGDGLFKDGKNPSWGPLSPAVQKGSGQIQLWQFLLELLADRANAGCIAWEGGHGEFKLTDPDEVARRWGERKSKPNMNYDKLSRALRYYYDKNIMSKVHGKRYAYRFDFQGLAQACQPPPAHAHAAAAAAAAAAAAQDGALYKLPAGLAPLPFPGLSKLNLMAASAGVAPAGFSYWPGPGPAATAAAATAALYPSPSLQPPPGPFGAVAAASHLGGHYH
A digest of the protocol:
as §1

The next test concerns the target ETV5 (Homo sapiens, UniProt P41161 1-510). The procedure, abridged:
as §1

The target of the next test is T7, SPIC (Homo sapiens, UniProt Q8N5J4 1-248).
T7 sequence: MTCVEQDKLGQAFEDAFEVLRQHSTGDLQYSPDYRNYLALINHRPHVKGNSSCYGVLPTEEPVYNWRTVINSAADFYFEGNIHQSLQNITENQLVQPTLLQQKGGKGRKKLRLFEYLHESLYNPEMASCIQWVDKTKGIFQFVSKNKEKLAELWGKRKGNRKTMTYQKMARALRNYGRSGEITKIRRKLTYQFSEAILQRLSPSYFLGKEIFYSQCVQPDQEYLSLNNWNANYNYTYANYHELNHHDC
A digest of the protocol:
as §1

The next test addresses T8, ETV3L (Homo sapiens, UniProt Q6ZN32 1-361).
T8 sequence: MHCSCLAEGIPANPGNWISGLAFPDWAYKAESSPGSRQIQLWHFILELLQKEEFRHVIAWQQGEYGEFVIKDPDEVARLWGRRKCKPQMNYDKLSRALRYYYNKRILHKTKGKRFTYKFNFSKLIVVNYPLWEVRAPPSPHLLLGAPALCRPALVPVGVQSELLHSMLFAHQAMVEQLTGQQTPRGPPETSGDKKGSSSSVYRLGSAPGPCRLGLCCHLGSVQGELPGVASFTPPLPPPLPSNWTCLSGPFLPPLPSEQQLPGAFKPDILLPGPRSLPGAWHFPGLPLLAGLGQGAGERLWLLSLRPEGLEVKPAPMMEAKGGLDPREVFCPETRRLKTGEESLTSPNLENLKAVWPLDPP
A digest of the protocol:
as §1

The target in the next test is T9, ETS2 (Homo sapiens, UniProt P15036 1-469).
T9 sequence: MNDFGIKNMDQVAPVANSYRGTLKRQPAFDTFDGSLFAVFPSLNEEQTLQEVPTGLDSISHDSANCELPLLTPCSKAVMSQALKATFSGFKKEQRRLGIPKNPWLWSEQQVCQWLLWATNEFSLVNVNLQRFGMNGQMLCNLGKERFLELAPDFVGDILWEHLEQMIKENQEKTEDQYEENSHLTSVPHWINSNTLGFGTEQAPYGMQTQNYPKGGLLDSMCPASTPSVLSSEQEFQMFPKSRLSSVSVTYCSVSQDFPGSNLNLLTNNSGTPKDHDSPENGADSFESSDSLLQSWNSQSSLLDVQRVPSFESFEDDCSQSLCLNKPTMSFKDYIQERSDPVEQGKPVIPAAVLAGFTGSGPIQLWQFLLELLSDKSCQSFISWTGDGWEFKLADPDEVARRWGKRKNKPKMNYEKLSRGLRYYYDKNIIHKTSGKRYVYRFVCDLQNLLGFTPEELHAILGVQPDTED
A digest of the protocol:
as §1

The target in the next test is T10, SPDEF (Homo sapiens, UniProt O95238 1-335).
T10 sequence: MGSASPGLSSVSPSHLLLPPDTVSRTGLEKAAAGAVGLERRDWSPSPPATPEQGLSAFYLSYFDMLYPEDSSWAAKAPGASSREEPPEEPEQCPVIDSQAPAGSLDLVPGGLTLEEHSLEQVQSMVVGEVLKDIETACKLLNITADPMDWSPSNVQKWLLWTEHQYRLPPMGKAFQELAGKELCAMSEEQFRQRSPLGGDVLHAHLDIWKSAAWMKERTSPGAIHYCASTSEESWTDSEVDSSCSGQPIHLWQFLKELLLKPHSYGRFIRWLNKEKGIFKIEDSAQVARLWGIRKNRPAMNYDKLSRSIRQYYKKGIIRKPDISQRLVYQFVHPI
A digest of the protocol:
as §1

The target in a further test is T11, ELF5 (Homo sapiens, UniProt Q9UKW6-2 1-255).
T11 sequence: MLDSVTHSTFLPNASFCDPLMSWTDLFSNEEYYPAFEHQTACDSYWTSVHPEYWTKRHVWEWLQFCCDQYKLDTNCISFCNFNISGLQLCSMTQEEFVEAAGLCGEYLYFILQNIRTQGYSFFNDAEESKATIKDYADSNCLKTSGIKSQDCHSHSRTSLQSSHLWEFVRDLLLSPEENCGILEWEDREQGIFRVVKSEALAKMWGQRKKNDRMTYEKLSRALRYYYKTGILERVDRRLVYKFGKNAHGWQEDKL
The procedure, abridged:
as §1

The target of a further test is T12, ETV3 (Homo sapiens, UniProt P41162-2 1-143).
T12 sequence: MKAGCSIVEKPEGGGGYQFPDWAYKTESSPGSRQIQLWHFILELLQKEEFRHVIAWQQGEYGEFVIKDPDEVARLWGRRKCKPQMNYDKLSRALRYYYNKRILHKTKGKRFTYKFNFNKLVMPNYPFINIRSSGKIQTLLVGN
The procedure, abridged:
as §1

The text below walks through data of PMC7862700, “An all-to-all approach to the identification of sequence-specific readers for epigenetic DNA modifications on cytosine”.

Chain of ETV5 (P41161 whole entry): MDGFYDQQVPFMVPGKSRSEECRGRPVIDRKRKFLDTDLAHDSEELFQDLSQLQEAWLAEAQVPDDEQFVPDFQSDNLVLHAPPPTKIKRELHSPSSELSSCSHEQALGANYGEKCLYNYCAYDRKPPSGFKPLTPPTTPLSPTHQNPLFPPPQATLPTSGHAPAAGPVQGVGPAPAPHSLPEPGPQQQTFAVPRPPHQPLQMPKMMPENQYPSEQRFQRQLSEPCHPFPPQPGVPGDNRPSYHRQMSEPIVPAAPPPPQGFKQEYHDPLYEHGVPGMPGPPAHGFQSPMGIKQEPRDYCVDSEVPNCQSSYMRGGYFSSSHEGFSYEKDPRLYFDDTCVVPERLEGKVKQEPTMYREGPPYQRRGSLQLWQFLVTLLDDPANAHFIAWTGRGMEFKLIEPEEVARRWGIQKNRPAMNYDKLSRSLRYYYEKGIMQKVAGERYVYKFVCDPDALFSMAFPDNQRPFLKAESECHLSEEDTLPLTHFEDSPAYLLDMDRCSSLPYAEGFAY
Chain of ELF1 (P32519 whole entry): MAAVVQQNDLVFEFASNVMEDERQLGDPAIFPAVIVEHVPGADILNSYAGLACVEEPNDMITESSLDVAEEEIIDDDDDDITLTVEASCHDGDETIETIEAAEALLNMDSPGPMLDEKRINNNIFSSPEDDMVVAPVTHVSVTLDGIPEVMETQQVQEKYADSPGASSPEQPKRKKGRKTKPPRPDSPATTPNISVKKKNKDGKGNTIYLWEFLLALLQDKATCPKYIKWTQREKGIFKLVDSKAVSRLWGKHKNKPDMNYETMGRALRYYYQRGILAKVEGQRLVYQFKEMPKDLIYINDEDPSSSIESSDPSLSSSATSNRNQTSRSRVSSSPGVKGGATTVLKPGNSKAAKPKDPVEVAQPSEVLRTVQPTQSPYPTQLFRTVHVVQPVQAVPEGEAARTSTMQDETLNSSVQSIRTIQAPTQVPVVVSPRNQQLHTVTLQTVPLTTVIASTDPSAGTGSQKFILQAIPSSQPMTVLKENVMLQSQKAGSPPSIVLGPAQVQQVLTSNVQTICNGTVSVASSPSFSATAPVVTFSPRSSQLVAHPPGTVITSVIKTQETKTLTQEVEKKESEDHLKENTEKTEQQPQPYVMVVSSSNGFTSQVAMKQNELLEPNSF

On to ACTAGG, for which the binding signal in the test with FLI1 is 1.03 fold enrichment (6-mer frequency, TF over GST control); in the test with ELK1 it was 1.1 fold enrichment (6-mer frequency, TF over GST control); in the test with GABPA, 1.09 fold enrichment (6-mer frequency, TF over GST control); in the test with ERG, 1.03 fold enrichment (6-mer frequency, TF over GST control); with ELF1, 1.08 fold enrichment (6-mer frequency, TF over GST control); in the test with EHF, 1.04 fold enrichment (6-mer frequency, TF over GST control). Moreover, the binding signal with SPI1 was 1.07 fold enrichment (6-mer frequency, TF over GST control); in the test with FEV, 1.02 fold enrichment (6-mer frequency, TF over GST control); in the test with ETV5, 1.03 fold enrichment (6-mer frequency, TF over GST control); with SPIC, 1.21 fold enrichment (6-mer frequency, TF over GST control); with ETV3L, 1.04 fold enrichment (6-mer frequency, TF over GST control); with ETS2, 1.08 fold enrichment (6-mer frequency, TF over GST control). Moreover, the binding signal is 1.1 fold enrichment (6-mer frequency, TF over GST control) in the test with SPDEF; 1 fold enrichment (6-mer frequency, TF over GST control) with ELF5; 1.03 fold enrichment (6-mer frequency, TF over GST control) in the test with ETV3.
